# The campaign covered roughly 340,000 compounds. About 1,000 (0.29%) were called active.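 How the source made its calls: active means fluorescence-ratio B-score plate-corrected deviation score at least 3 library SD below zero, with starting fluorescence score within 5 deviations; inactive means the rest.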 What follows is part of a selection rich in actives, with near analogues and random picks from the rest.
# Molecular target: Anoctamin-1 (Mus musculus) (UniProt Q8BHY3)
# Test: mouse ANO1 channel activation – cell-based, HTS, primary screen (AID 623877);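 on B-score: channel opened by trigger with iodide after compound preincubation; score built on the fluorescence ratio of max minus min over baseline; more negative score means more quench and so TMEM16A activation or potentiation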
# Conditions: HEK293 TMEM16A/YFP-H148Q/I152L, iodide quench fluorescence, at 10 µM; active compounds read low
# Chain of Anoctamin-1 (Mus musculus) (Q8BHY3 whole entry, looked up): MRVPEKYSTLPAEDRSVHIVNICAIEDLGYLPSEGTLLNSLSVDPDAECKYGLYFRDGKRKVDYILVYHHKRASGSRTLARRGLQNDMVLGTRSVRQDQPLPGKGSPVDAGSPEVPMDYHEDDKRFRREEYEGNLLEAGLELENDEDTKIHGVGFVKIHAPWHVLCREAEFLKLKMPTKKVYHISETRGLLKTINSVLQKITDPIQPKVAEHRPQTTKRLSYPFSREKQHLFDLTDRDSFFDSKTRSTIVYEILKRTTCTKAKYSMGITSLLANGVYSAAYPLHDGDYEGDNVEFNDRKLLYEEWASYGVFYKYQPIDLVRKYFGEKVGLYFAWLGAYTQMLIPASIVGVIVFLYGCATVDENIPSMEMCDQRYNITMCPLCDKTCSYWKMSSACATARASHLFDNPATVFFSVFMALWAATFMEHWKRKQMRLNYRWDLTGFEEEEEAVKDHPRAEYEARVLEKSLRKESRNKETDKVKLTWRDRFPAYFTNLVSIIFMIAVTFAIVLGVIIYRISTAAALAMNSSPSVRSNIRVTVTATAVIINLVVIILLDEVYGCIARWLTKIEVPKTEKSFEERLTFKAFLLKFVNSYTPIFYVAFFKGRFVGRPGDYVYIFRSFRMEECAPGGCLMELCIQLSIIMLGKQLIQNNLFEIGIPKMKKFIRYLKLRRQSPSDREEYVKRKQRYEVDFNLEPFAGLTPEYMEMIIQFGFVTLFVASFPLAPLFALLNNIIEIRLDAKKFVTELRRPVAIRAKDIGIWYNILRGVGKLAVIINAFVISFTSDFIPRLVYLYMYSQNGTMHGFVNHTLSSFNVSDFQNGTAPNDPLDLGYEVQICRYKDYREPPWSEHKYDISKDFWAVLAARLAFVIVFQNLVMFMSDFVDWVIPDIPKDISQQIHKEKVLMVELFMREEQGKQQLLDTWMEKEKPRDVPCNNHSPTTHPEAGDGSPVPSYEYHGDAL
row,Compound,B-score
1,Cc1ccc(NS(=O)(=O)c2ccc3c(c2)oc(=O)n3C)c(C)c1,inactive
2,C=CC(COCc1ccccc1)N(Cc1ccccc1)S(=O)(=O)c1ccccc1Br (stereo unspecified),-4.97 (active)
3,CCOC(=O)c1sc(/N=C/C2=C(O)CC(C)(C)CC2=O)c(C(=O)OCC)c1C,-35.4 (active)
4,O=C(NCCCc1ccccc1)c1cc(COc2c(F)cccc2F)on1,inactive
5,CCOc1ccccc1-n1c(SCC(=O)NCc2ccco2)nnc1-c1ccncc1,inactive
6,NC(=O)N1CCCC1C(=O)Nc1ccc(Cl)c(Cl)c1 (stereo unspecified),inactive
7,Cc1cccc(NC(=S)Nc2ccc(Cl)c(Cl)c2)c1,inactive
8,Cc1ccccc1NC(=O)c1nn(-c2ccc(F)c(F)c2)ccc1=O,inactive
9,CN(C(=O)c1cccc(NC(=O)Cc2ccc(NC(=O)C3CCCN(C(=O)C4CCCC4)C3)cc2)c1)C1CCC1 (stereo unspecified),inactive
10,C=CCN(CC=C)CCOc1ccccc1[N+](=O)[O-],inactive
11,CCOC(=O)c1cc(NC(=O)SCC(=O)O)c(C)nc1C,inactive
12,COc1ccc(Cn2c(=O)cc(C)[nH]c2=S)cc1,inactive
13,Cc1c(C(=O)NC(=S)NCc2cccnc2)oc2ccccc12,-24.9 (active)
14,Oc1cc2c(cc1O)CN(C(=S)NCCc1ccc(Cl)cc1)CCC2,inactive
15,COc1ccc(S(=O)(=O)NC(C)C(=O)Nc2cccc([N+](=O)[O-])c2)cc1 (stereo unspecified),inactive
16,O=C(CN1CCCSc2ccccc21)N1CCN(S(=O)(=O)c2ccccc2)CC1,inactive
17,CSc1nc2sc3c(c2c(=O)[nH]1)CCc1ccccc1-3,inactive
18,C=C(Cl)COC(=O)C1C2C=CC(C2)C1C(=O)O (stereo unspecified),inactive
19,Cc1cc(=O)n2nc(N3CCCC(C(=O)NCCC4=CCCCC4)C3)sc2n1 (stereo unspecified),inactive
20,O=S(=O)(NC(=S)Nc1ccccc1)c1ccc(F)cc1,inactive
21,N#Cc1c(NC(=O)CCCN2C(=O)c3ccccc3C2=O)oc(-c2ccccc2)c1-c1ccccc1,-21.8 (active)
22,CCOc1cc(/C=C2/N=C(c3ccc(C(C)(C)C)cc3)OC2=O)cc(Cl)c1OS(C)(=O)=O,inactive
23,COc1ccc(C(=O)OCC(=O)NCCCc2ccccc2)cc1OC,inactive
24,COc1cccc2c1OCC(CN1CCN(C3CCCCC3)C(CCO)C1)=C2 (stereo unspecified),inactive

row,Compound,B-score
1,O=c1oc2ccccc2c(=O)c2ccccc12,inactive
2,O=C(CSc1ccccn1)N1CCN(S(=O)(=O)c2ccc(Cl)cc2)CC1,inactive
3,CCCC(C)n1[nH]c(=O)c2c(C)cc(C)nc21 (stereo unspecified),inactive
4,Cc1ccc(NC(=O)Cc2nc(COC(=O)C(C)NS(=O)(=O)c3ccc(C)cc3)cs2)cc1 (stereo unspecified),-5.62 (active)
5,CCOC(=O)CSc1nnc(CNC(=O)Cc2ccccc2)n1-c1ccccc1OC,inactive
6,O=C(O)C1CCN(C(=O)c2cc(F)cc3c2OCOC3)CC1,inactive
7,COc1cc(NC(=O)c2ccccc2)c(OC)cc1NC(=O)Cc1ccccc1,inactive
8,O=C(CN1CCN(c2ccccc2O)CC1)NC(=O)NCc1ccccc1,inactive
9,C=CCOc1cccc(C2C(C(=O)c3ccc(C)o3)=C(O)C(=O)N2c2nnc(C)s2)c1 (stereo unspecified),inactive
10,CCCS(=O)(=O)N1CCCC(C(=O)NCc2ccco2)C1 (stereo unspecified),inactive
11,C#CCOCCOCCOCCNc1nc(N2CCN(C(=O)C(Cc3ccc(O)cc3)n3cc(C(N)CC(C)C)nn3)CC2)nc(N2CCN(C(=O)C(Cc3ccc(O)cc3)n3cc(C(N)C(C)CC)nn3)CC2)n1 (stereo unspecified),inactive
12,COc1cccc(N2CCN(CC(=O)Nc3ccnn3C3CCCC3)CC2)c1,-41.6 (active)
13,COC(=O)Cc1c(-c2[nH]c3ccccc3c2CC(=O)OC)[nH]c2ccccc12,inactive
14,CCOC(=O)c1c(CC(C)C)csc1/N=C/C1=C(O)CCCC1=O,inactive
15,COC(=O)/C=C\C(=O)Nc1cccc([N+](=O)[O-])c1,-4.72 (active)
16,Cc1ccc(CN2CCN(Cc3ccccc3-c3ccco3)CC2CCO)o1 (stereo unspecified),inactive
17,O=C1c2cccc3cccc(c23)N1CN1CCN(c2ccccn2)CC1,inactive
18,O=C(COc1ccc(NC(=O)c2ccccc2[N+](=O)[O-])cc1)c1ccc(F)cc1,inactive
19,CCN(CC)S(=O)(=O)c1ccc(NC(=O)c2cccnc2Cl)c(NC(=O)c2cccnc2Cl)c1,-8.41 (active)
20,O=C(Nc1cccc([N+](=O)[O-])c1)Nn1cnnc1,inactive
21,CC(C)NC(=O)NC(=O)CSc1nnc(-c2ccccc2F)n1N,inactive
22,O=C(c1c(F)cccc1Cl)N1CCN(c2ccccn2)CC1,inactive
23,COc1ccc(OC)c(Nc2nc3ccccc3n3cnnc23)c1,inactive
24,CCCSc1ncccc1C(=O)O,inactive

row,Compound,B-score
1,Cc1ccc(S(=O)(=O)Nc2nc(C)cc(-n3nc(C)cc3C)n2)cc1,inactive
2,CC(C)(C)Nc1nc(-c2ccccn2)nc2ccccc12,inactive
3,Cc1ccc2c(c1)-c1c(ssc1=S)C(C)(C)N2C(=O)CN1C(=O)c2ccccc2C1=O,inactive
4,CCn1cc(CNC(=O)c2cc([N+](=O)[O-])c(C)c([N+](=O)[O-])c2)cn1,inactive
5,O=C(O)C1CCN1C1CCCCC1 (stereo unspecified),-6.61 (active)
6,Cc1cc(OC(=O)c2ccc(Cl)cc2)cc(=O)n1C,inactive
7,Cc1ccccc1CSc1nnc(Cn2c(=O)sc3ccccc32)n1C,inactive
8,COc1ccc(C(=O)N(C)Cc2ccc(OC)c(OC)c2OC)cc1S(=O)(=O)N1CCOCC1,inactive
9,C#CCOCCOCCOCCNc1nc(N2CCN(C(=O)Cn3cc(CCO)nn3)CC2)nc(N2CCN(C(=O)Cn3cc(CCCN=C(N)N)nn3)CC2)n1,inactive
10,Nn1c(SCC(=O)NC2CCCC2)nnc1-c1ccccc1F,-15.8 (active)
11,Cc1cccc(Oc2c([N+](=O)[O-])c(=O)n(C)c3ccccc23)c1,inactive
12,COc1ccc(-n2c(SCC(=O)NCc3cccs3)nnc2-c2ccoc2C)cc1,inactive
13,C/C=C/C(=O)OCc1csc(CC(=O)Nc2ccccc2C)n1,inactive
14,O=C(CCl)N(Cc1cccc([N+](=O)[O-])c1)c1cccc(Cl)c1,inactive
15,Cc1nc(SCC(=O)NC2CCCC2)[nH]c(=O)c1C,inactive
16,Oc1c(Cl)cc(Cl)c(Cl)c1Cc1c(O)c(Cl)cc(Cl)c1Cl,-5.49 (active)
17,C#CCOCCOCCOCCNc1nc(N2CCN(C(=O)CCCCCCCCCCNC(=O)[C@H]([C@@H](C)CC)n3cc(CCCCN=C(N)N)nn3)CC2)nc(N2CCN(C(=O)CCCCCCCCCCNC(=O)[C@H](CO)n3cc(CCCSC)nn3)CC2)n1,-27.8 (active)
18,CC(OC(=O)CCCc1c[nH]c2ccccc12)C(=O)Nc1ccc(S(N)(=O)=O)cc1 (stereo unspecified),inactive
19,Cc1cc(-c2ccc(C)c(S(=O)(=O)Nc3ccc(S(N)(=O)=O)cc3)c2)on1,inactive
20,Nc1nnc(SCC(=O)NC2CCCc3ccccc32)s1 (stereo unspecified),-16.7 (active)
21,O=C(c1ccc2c(c1)N(Cc1ccc(F)cc1)C(=O)c1ccccc1S2(=O)=O)N1CCN(c2ccccn2)CC1,-4.74 (active)
22,O=C(C[n+]1cc(Br)cc2ccccc21)c1ccc(F)cc1,inactive
23,O=C1c2ccccc2C(=O)N1CCCCCCN1C(=O)c2ccccc2C1=O,inactive
